CYP2C9 inh: blockers of cytochrome P450 2C9 activity – biochemical, luminescence, ADME assay, primary screen; P11712; CYP2C9 Supersomes, luciferin-H conversion; inhibition, % at 5 µM; 20% of 96,000 active;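 active = blocking of liver enzyme CYP2C9 beyond about 50% at 5 µM, limit read from the data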
Target sequence (P11712 whole entry, looked up): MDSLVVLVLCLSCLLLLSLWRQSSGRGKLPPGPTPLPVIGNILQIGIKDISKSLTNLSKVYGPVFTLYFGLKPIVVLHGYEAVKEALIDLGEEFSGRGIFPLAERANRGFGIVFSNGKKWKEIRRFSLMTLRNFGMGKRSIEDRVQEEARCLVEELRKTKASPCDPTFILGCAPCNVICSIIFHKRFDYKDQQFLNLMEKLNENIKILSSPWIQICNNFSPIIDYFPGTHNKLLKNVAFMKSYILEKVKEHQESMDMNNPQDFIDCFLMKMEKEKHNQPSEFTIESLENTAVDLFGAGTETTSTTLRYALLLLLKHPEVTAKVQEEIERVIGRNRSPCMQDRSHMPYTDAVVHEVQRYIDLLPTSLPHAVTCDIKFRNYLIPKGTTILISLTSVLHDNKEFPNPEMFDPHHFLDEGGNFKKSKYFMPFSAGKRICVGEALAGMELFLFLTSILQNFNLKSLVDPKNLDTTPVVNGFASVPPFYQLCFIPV
CYP2C19 inhib: blockers of cytochrome P450 2C19 activity – biochemical, luminescence, ADME assay, primary screen. P33261. CYP2C19 Supersomes, luciferin-H EGE luminescence, 30 min. inhibition, % at 5 µM. 21% of 96,000 active. AID 778, 2007;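 active = CYP2C19 inhibition above a set limit at 5 µM in the primary screen, cut at about 50% in these data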;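 also: plate controls were negative control wells for no effect and 2.5 mM tranylcypromine positive control for full effect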
Cav32 inh: Cav3.2 calcium influx blockers – cell-based, Fluo-4 calcium fluorescence, FDSS, MLSMR library, primary screen; Voltage-dependent T-type calcium channel subunit alpha-1H (Homo sapiens), O95180; Cav3.2-expressing cells; active compounds read low; B-score at 10 µM; 4% of 100,000 active;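 active = single-dose well whose peak fluorescence ratio is a statistical outlier from its plate by either plate-standardised score or position-corrected B-score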
CYP2C19 act: human CYP2C19 activators, primary screen, biochemical, luminescence; Cytochrome P450 2C19 (Homo sapiens), P33261; 96,000 tested, under 10 active; AID 1025, 2008; activation factor at 5 µM; recombinant CYP2C19, luciferin-H EGE luminescence; active compounds read high; 0 = fully inhibited enzyme, 1 = untreated enzyme;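 active = activation factor of at least 2 at 5 µM in the primary screen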;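 also: 0 = wells with 2.5 mM tranylcypromine and 1 = vehicle-only wells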
CYP2C9 activ: human CYP2C9 activators, primary screen, biochemical, luminescence; activation factor at 5 µM; 1.4% of 96,000 active; Cytochrome P450 2C9 (Homo sapiens), P11712; recombinant CYP2C9, luciferin-H conversion; active compounds read high; factor 1 = untreated enzyme, 0 = blocked;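 active = activation factor of 2 or more for CYP2C9 at a 5 µM dose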;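 also: 0 = sulfaphenazole-blocked wells and 1 = vehicle-only wells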
Starred values were filed as active, the others as inactive; x = not tested or not shown. In the library only some 27% were active in any assay of this set; here they are far more common.

SMILES	CYP2C9 inh	CYP2C19 inhib	Cav32 inh	CYP2C19 act	CYP2C9 activ
COc1ccccc1NC(=O)N1CCN(c2cc(-c3ccccc3)nc3ncnn23)CC1	20	33	0.001	0.7	0.8
O=C(N1CCN(c2ccccn2)CC1)N1c2ccccc2Sc2ccccc21	88*	90*	x	0.1	0.1
COc1cc(NS(=O)(=O)c2cccc3nsnc23)c(C(=O)O)cc1OC	31	-16	-0.2	1.2	0.7
COc1ccccc1/C=N/N(C(C)=O)c1nc(-c2ccc(F)cc2)cs1	29	24	-0.52	0.8	0.7
Cc1ccc(S(=O)(=O)c2c(N)n(CCCO)c3nc4ccccc4nc23)cc1	92*	92*	0.21	0.1	0.1
CC(=O)Nc1cccc(NC(=O)CSc2ncc(-c3ccc(Cl)cc3)n2Cc2ccco2)c1	42	48	-3.8*	0.5	0.6
COc1nc(C)nc(Cl)c1NC1=NCCN1	x	x	0.41	x	x
Cc1nn(Cc2ccc(Br)cc2)c(C)c1NC(=O)c1nn(C)cc1Cl	61*	43	-2.2	0.6	0.4
COC(=O)c1cc(-c2ccc(OC)c(OC)c2)n[nH]1	21	55*	0.77	0.4	0.8
CCCCOC(=O)Nc1cc(OC)c(Cl)cc1OC	61*	98*	-2.5*	0	0.4
Cc1ccccc1NC(=O)CN1C(=O)NC2(CCCCC2)C1=O	24	11	-0.76	0.9	0.8
COc1cc(C(=O)Nc2nc3ccc(S(=O)(=O)N4CCOCC4)cc3s2)cc(OC)c1OC	79*	54*	0.15	0.5	0.2
Cc1ccc(-c2nnnn2CS(=O)(=O)c2ccccc2)cc1	-74	68*	0.86	0.3	1.7
COc1ccc(-n2nc3c(c2NC(=O)c2c(F)cccc2Cl)CS(=O)C3)cc1 (stereo not given)	-7	-8	0.76	1.1	1.1
CSc1nc(N2CCCC2)c2c(c1C#N)CC(C)(C)OC2	29	19	0.0032	0.8	0.7
O=C(N/N=C/c1ccc2ccccc2c1)c1ccc(COc2ccc3c(c2)CCC3)o1	48	48	-4.2	0.5	0.5
CCOC(=O)n1c(=O)n(Cc2c(Cl)cccc2Cl)c2ccccc21	48	61*	-2.4	0.4	0.5
Cc1ccc(NC(=O)NC2(C(=O)NCc3ccco3)CCCCC2)cc1	54*	93*	1	0.1	0.5
Oc1ccc(C(=S)N2CCCCC2)cc1Cl	-102	85*	0.53	0.2	2*
Cc1ccc(NCc2nnc(SCC(=O)N(Cc3ccccc3)C(C)(C)C)o2)c(C)c1	43	32	-4	0.7	0.6
CCC1SC(=NC(=O)c2ccc(Cl)c(Cl)c2)NC1=O (stereo not given)	58*	-3	-0.16	1	0.4
CN1CCN(c2ccc(C(=O)c3ccc(F)cc3)cc2)CC1	6	52*	0.68	0.5	0.9
CCC(C)NC(=O)CSc1nnc(-c2ccoc2C)n1CC1CCCO1 (stereo not given)	10	4	0.53	1	0.9
COc1ccccc1Nc1ncnc2ccccc12	15	17	0.92	0.8	0.9
CCOC(=O)Nc1nnc(-c2ccccc2OC)s1	x	x	-0.44	x	x
SMILES	CYP2C9 inh	CYP2C19 inhib	Cav32 inh	CYP2C19 act	CYP2C9 activ
O=C1C2Sc3[nH]c(=O)sc3C(c3ccccc3)C2C(=O)N1c1ccc(Cl)cc1 (stereo not given)	52*	67*	-2.5	0.3	0.5
O=C(CN1C2=NCCN2c2ccccc21)c1ccco1	-7	-7	0.08	1.1	1.1
CC(C)CN(CC(C)C)C(=O)CC(=O)NC(=O)c1ccc(Cl)cc1	25	34	-0.41	0.7	0.8
COc1ccc(OCCSc2nnc(-c3ccoc3C)n2C)cc1	72*	74*	-0.18	0.3	0.3
C=CCn1c(SC(C)C(=O)NC2(C#N)CCCCC2)nnc1-c1ccc(OC)cc1 (stereo not given)	26	38	-0.026	0.6	0.7
CCCCOc1ccc(-c2nnn(CC(=O)Nc3ncc(CC(=O)OCC)s3)n2)cc1	76*	21	-2.4	0.8	0.2
Cn1nc(C(F)(F)F)c(/C=N/OC(=O)c2ccc(Cl)cc2)c1Cl	19	2	0.67	1	0.8
CN1C(C(=O)NCCc2cccs2)CC2Cn3c(nc4ccccc43)C21 (stereo not given)	x	x	0.82	x	x

Source: PubChem BioAssay
